About 83,000 compounds went through this panel and 20% of them were active in at least one assay; those are over-represented in the sample as a whole.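 How to read the values: 0–100, growth inhibition (40 = 60% inhibited); 0, no net growth; -100 to 0, cell death (-40 = 40% of starting cells died; -100 = all dead).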 Activity calls are given as the source filed them.

The test deals with MOLT-4 leukemia. The experiment in a line: NCI-60 one-dose screen, 48 h (100 = growth as untreated, 0 = no growth, -100 = all killed). Particulars: 10 µM unless noted. As to the method:
Growth inhibition of the MOLT-4 human tumor cell line is measured as a screen for anti-cancer activity. Cells are grown in 96 well plates and exposed to the test compound for 48 hours. Compounds are tested at a single concentration, which is 10^-5 M for most compounds. The reported endpoint is percent growth (GI% or GIPRCNT), where numbers from 0 - 100% represent growth inhibition, and numbers from -100% - 0 represent cell death. For example, a value of 40 represents 60% growth inhibition. A value of 0 means no net growth occurred over the course of the experiment. A value of -40 indicates 40% of cells at the beginning of the experiment died by the end of the experiment. A value of -100 means all cells are dead at the end of the experiment.
NCI-60 Human Tumor Cell Lines Screen was performed using the standard one-dose NCI protocol, which is described in more detail at https://dtp.cancer.gov/discovery_development/nci-60/default.htm.
Compounds with GIPRCNT values below 10 were considered active. Activity score was based on GIPRCNT using the following formula: […]
Score is 0 for GIPRCNT values of 100 or above, 50 for GIPRCNT values of 0, and 100 for GIPRCNT values of -100.
For the molecule `COc1ccccc1/C=C/C=N/NC1=NC2C(S1)N(C)C(=O)N2C` (stereo not given), the growth was 21% (inactive).
The value for `CC(C)(C)Nc1nc2c(OCCc3ccccc3)cccn2c1-c1ccc(O)cc1` was 22.7% (inactive).
For the molecule `C#Cc1nc(C2=C(C)C(O)CC2)cs1` (stereo not given), the growth was 95.1% (inactive).
Consider `Cc1cc2nc3c4cc(Cl)ccc4n(CC(=S)NCCN(C)C)c3nc2cc1C`, for which the growth is -60.3% (active).
Regarding `Clc1ccc2oc3c(NCCCn4ccnc4)c4ccccc4nc3c2c1`, the growth is 7.69% (active).
`O=C1[C@H]2Cc3c([nH]c4ccccc34)[C@@H](c3ccc(Br)cc3)N2C(=O)CN1C1CCN(Cc2ccccc2)CC1`: the growth is 12.7% (inactive).
The value for `Cc1ccc(C(=O)Nc2cccc(C(F)(F)F)c2)cc1Nc1nc(-c2cnccn2)nc2c1cnn2C` was 43.1% (inactive); that for `c1ccc2c(NCCCn3ccnc3)c3oc4ccccc4c3nc2c1` was -3.87% (active); that for `COc1ccc(/C=N/NC(=O)c2[nH]c3ccc(Br)cc3c2-c2ccccc2)s1` was 10.4% (inactive).
The figure for `CC(O)C(NC(=O)C1CCCN1C(=O)CNC(=O)C1CC(=O)NCC(=O)NC(Cc2c[nH]c3ccccc23)C(=O)NC(Cc2ccc(O)cc2)C(=O)NCC(=O)NC(CO)C(=O)NC(CCC(N)=O)C(=O)NC(Cc2c[nH]c3ccccc23)C(=O)N1)C(=O)NCC(=O)NC(CCC(N)=O)C(=O)NC(CCCNC(=N)N)C(=O)NC(CC(=O)O)C(=O)O` (stereo not given) is 104% (inactive).
With `Cn1c(SCC(=O)c2cccs2)nc2ccccc2c1=O`, the growth is 87% (inactive).
The figure for `COc1ccc(NC2=CC(=O)C(C)=C(C)C2=O)cc1` is 75.6% (inactive).
The figure for `CCN(CC)c1ccc(C=O)c(OCc2cn(CC(=O)Nc3ccc(Cl)cc3)nn2)c1` is 51.9% (inactive); for `COc1ccc(/C=C/C(=O)c2ccc(NC(=O)CSc3nnc(-c4ccc5nc(-c6ccc(Cl)cc6)[nH]c5c4)o3)cc2)cc1` it is 64.4% (inactive).
Take `COc1ccc(/C=C2\SC(=Nc3cc(C)[nH]n3)NC2=O)cc1`: the growth is 94% (inactive).
On to `CN(C)CCCNc1c2ccc(Cl)cc2nc2c1oc1ccccc12`, for which the growth was -1.03% (active).
For the molecule `C/C(=C(/c1ccc(Cl)cc1)c1ccc(OCCN)cc1)c1ccc(C)cc1`, the growth was 96.4% (inactive).
As for `Cc1sc2nc(NCc3ccccc3Cl)[nH]c(=O)c2c1C`, the growth is 69.7% (inactive).
The figure for `O=C1/C(=C/C2=Cc3ccccc3OC2)SC(=S)N1c1ccc(F)cc1` is 108% (inactive); for `N#Cc1c(-c2ccc(Cl)cc2)nc(SCc2ccccc2)nc1N1CCNCC1` it is 52.7% (inactive).
For `CN(C)c1ccc(/C=C2\Cc3c(F)ccc(Br)c3C2=O)cc1`, the growth is 97.7% (inactive).
For `COc1cccc(NC2=CC(=O)C(C)=C(C)C2=O)c1`, the growth is 17.9% (inactive).
As for `C=CCn1c(SCC(=O)c2ccc(Br)cc2)nnc1-c1c[nH]c2ccccc12`, the growth was 91.2% (inactive).
The value for `O=C(N/N=C/c1ccc(Cl)s1)c1[nH]c2ccc(Br)cc2c1-c1ccccc1` was 14.1% (inactive); that for `O=C1Nc2cc(Cl)ccc2/C1=C\c1ccc(OCc2ccc([N+](=O)[O-])cc2)cc1` was 97.4% (inactive).
In the case of `CN1CCN(Cc2ccc(NC(=O)c3cncc(C#Cc4cnc5ccc(N6CCSCC6)nn45)c3)cc2C(F)(F)F)CC1`, the growth was 4.9% (active).
Take `Cc1ccc(-c2nc(C(Cl)Cl)nc3cc(-c4ccccc4)nn23)cc1`: the growth was 10.4% (inactive).
On to `Nc1cc(-c2c[nH]c3ccc(Cl)cc23)nc2cc(-c3c[nH]c4ccc(Cl)cc34)nn12`, for which the growth was 33.3% (inactive).
As to `COc1ccc(C(=O)c2cc(C(=O)/C=C/c3c(Cl)cccc3Cl)c3cc(C)ccn23)cc1`, the growth is 96.4% (inactive).
The figure for `COC1CCN(Cc2ccc3c(NNC(=O)c4cnccn4)nc4cc(F)ccc4n23)C1` (stereo not given) is 8.05% (active).
The figure for `Clc1ccc2c(NCCCN3CCOCC3)c3oc4ccccc4c3nc2c1` is 10.6% (inactive); for `CS(=O)(=O)Nc1ccc(-c2nn(-c3ccc(S(C)(=O)=O)cc3)cc2/C=C/C(=O)c2ccc(NC(=O)CO[N+](=O)[O-])cc2)cc1` it is 107% (inactive); for `COc1cccc(COc2ccc(/C=C3/C(=O)Nc4cc(Cl)ccc43)cc2)c1` it is -25.9% (active).
Regarding `Nc1nc(N)c2c(n1)NC(c1ccc(C(F)(F)F)cc1)CC(c1ccc(Nc3nc(NCCO)nc(Nc4ccc(Cl)cc4)n3)cc1)=N2` (stereo not given), the growth was -15.2% (active).
The value for `COc1cccc(N2CCN(c3ncnc4c3[nH]c3ccc(F)cc34)C[C@@H]2C)c1` was -42% (active); that for `CCOC(=O)c1c(Nc2ccccc2)nn2c(N)c(C#N)c(-c3ccc(Cl)cc3)nc12` was 87.5% (inactive); that for `C#Cc1nc(C2=C(C)C(OC(=O)CCC(=O)O)CC2)cs1` (stereo not given) was 106% (inactive).
Turning to `Nc1c(C(=O)Nc2ccc(C(F)(F)F)cc2)sc2nc(-c3cnccn3)cc(-c3cccs3)c12`, the growth is 75.7% (inactive).
Consider `N[C@@H](Cc1cn(-c2c3ccccc3nc3ccccc23)nn1)C(=O)O`, for which the growth is 99.1% (inactive).
Regarding `O=[N+]([O-])c1ccc(O)c2ncccc12`, the growth was 19.9% (inactive).
